“And” between values parts separate entries of the source, which are not always exact repeats. Equal values may be shown once. Results filed as inconclusive are left out. Where a call stands in place of a potency, no number is given. The source made the active and inactive calls. Unless noted, calls come from the whole dose curve.
What was measured:
[1] = target: Glucocorticoid receptor (Homo sapiens) (UniProt P04150); experiment: qHTS assay for small molecule antagonists of glucocorticoid receptor signaling (AID 588533; active = well fitted inhibition curve with a large enough effect in the signal ratio, with a control signal flat, not every such curve was filed as active; the % refers to the signal ratio;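 note: cells stimulated with 2 nM dexamethasone as agonist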)
Procedure, shortened: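 Antagonist-mode qHTS: compound titrations added to GRE-bla HeLa cells, then dexamethasone 2 nM final; 18 h, 37 C. CCF4 FRET fluorescence normalized to dexamethasone and DMSO; IC50 from Hill fit.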

[2] = target: Peroxisome proliferator-activated receptor gamma (Homo sapiens) (UniProt P37231); experiment: qHTS assay for small molecule agonists of peroxisome proliferator-activated receptor gamma signaling (AID 588536; active = well fitted curve in the direction sought with a large enough effect in the signal ratio, with a control signal flat, not every such curve was filed as active; the % refers to the signal ratio)
Procedure, shortened: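 Using GeneBLAzer HEK293 cells, response was quantified by CCF4 fluorescence and normalized between basal DMSO (0%) and rosiglitazone 2 uM (100%); curves yielded half-maximal stimulation concentration and efficacy.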

[3] = target: Peroxisome proliferator-activated receptor gamma (Homo sapiens) (UniProt P37231); experiment: qHTS assay for small molecule antagonists of peroxisome proliferator-activated receptor gamma signaling (AID 588537; active = well fitted inhibition curve with a large enough effect in the signal ratio, with a control signal flat, not every such curve was filed as active; the % refers to the signal ratio;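 note: reporter cells co-stimulated with 50 nM rosiglitazone agonist during compound treatment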)
Procedure, shortened: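 Cell-based beta-lactamase assay; GW9662 served as the antagonist control. Stimulation used rosiglitazone, final 50 nM, 16 h, 37 C.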

[4] = qHTS assay for small molecule agonists of retinoid X receptor alpha signaling (AID 588544); details: HEK293T RXRa-UAS-bla, beta-lactamase reporter, 18 h; 530 nm emission
[5] = target: Retinoic acid receptor RXR-alpha (Homo sapiens) (UniProt P19793); experiment: as above
[6] = target: Thyroid hormone receptor beta (Homo sapiens) (UniProt P10828); experiment: qHTS assay for small molecule agonists of thyroid hormone receptor beta signaling (AID 588545)
Procedure, shortened: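 In this cell-based screen, titrated compounds act on HEK 293 cells held in medium with 2% charcoal/dextran FBS, NEAA and pyruvate for 18 hrs at 37 C. Responses are expressed relative to T3 (10 nM) as 100% and basal DMSO as 0%.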

[7] = qHTS assay for small molecule antagonists of retinoid X receptor alpha signaling (AID 588546; active = well fitted inhibition curve with a large enough effect in the signal ratio, with a control signal flat, not every such curve was filed as active; the % refers to the signal ratio;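 note: cells stimulated with 9-cis-retinoic acid as agonist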); details: HEK293T RXRa-UAS-bla, beta-lactamase ratio, antagonist mode; measured here: W530 green channel, cytotoxicity proxy
Procedure, shortened: (§1)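 Beta-lactamase reporter inhibition, read as CCF4 fluorescence ratio (ex 405, em 460/530 nm) after 2 h at RT. HEK293T UAS-bla cells, 2500/well, were stimulated with 9-cis-RA at 500 or 100 nM final alongside test compound for 18 h at 37 C.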

[8] = target: Retinoic acid receptor RXR-alpha (Homo sapiens) (UniProt P19793); experiment: as above; details: HEK293T RXRa-UAS-bla, beta-lactamase ratio, antagonist mode
Procedure, shortened: as §1

[9] = target: Thyroid hormone receptor beta (Homo sapiens) (UniProt P10828); experiment: qHTS assay for small molecule antagonists of thyroid hormone receptor beta signaling (AID 588547; active = well fitted inhibition curve with a large enough effect in the signal ratio, with a control signal flat, not every such curve was filed as active; the % refers to the signal ratio;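 note: cells stimulated with 0.4 nM T3 agonist during compound exposure; series mostly up to about 77 µM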); details: TR-UAS-bla HEK293, beta-lactamase ratio, antagonist mode, 18 h
Procedure, shortened: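 Inhibition of T3-driven (0.4nM final) beta-lactamase reporter activity was measured over 0.59 nM to 92 uM compound after 18 h at 37 C. The cells were GripTite HEK293 TR-UAS-bla in charcoal/dextran-stripped serum, with CCF4 ratio read-out and IC50 from Hill fits.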

[10] = target: Voltage-gated inwardly rectifying potassium channel KCNH2 (Homo sapiens) (UniProt Q12809); experiment: qHTS Assay for Small Molecule Inhibitors of the Human hERG Channel Activity (AID 588834; active = well fitted inhibition curve with a large enough effect;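 note: top concentration of the series differs between compounds; lower thallium flux fluorescence means stronger hERG block; nearly all actives have a fitted effect of over 50% in size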)
Procedure, shortened: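 Step 1: BacMam hERG transduction of U2OS, 4 hrs RT. Step 2: overnight 37 °C, plate 2000 cells/well, 4 hr. Step 3: FluxOR load, compound 10 min, stimulate, read fluorescence.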

[11] = qHTS assay for small molecule agonists of the antioxidant response element (ARE) signaling pathway (AID 651741; active = well fitted activation curve with a large enough effect in the signal ratio; the % refers to the signal ratio; note: potency is the fitted concentration of half-maximal effect)
Procedure, shortened: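 Agonist activity is measured as ARE-driven beta-lactamase expression in a stable HepG2 reporter line, using 16 h compound treatment at 37 C and a FRET substrate fluorescence readout after 2 h.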

[12] = qHTS assay for small molecule activators of the nuclear factor-kappa B (NF-kB) signaling pathway (AID 651749; active = well fitted activation curve with a large enough effect in the signal ratio; the % refers to the signal ratio; note: series mostly up to about 77 µM); details: NF-kB-bla ME-180 cells, beta-lactamase FRET ratio, 16 h; stronger effect = higher value
Procedure, shortened: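 FRET-based beta-lactamase detection in ME-180 cells reports NF-kB response-element-driven transcription following overnight (16 hr) compound treatment.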

[13] = qHTS assay for small molecule disruptors of the mitochondrial membrane potential - 1 hr assay (AID 651754); note: nearly all actives have a fitted effect of over 35% in size; note: potency is the fitted concentration of half-maximal effect
Procedure, shortened: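 In this qHTS format, a 1 hr compound treatment of HepG2 cells precedes Mito-MPS staining, and membrane potential is judged from aggregate (red) against monomer (green) fluorescence intensity.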

[14] = target: Vitamin D3 receptor (Homo sapiens) (UniProt P11473); experiment: qHTS assay for small molecule agonists of vitamin D receptor signaling (AID 588543)
Procedure, shortened: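 Reporter cells (HEK293T, VDR-UAS-bla) were seeded in medium with 2% charcoal-stripped serum and incubated 5 h, then compounds in concentration series were added for 16 h at 37 °C. Stimulation was scaled between DMSO basal and 50 nM 1α,25-dihydroxyvitamin D3.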

[15] = target: Vitamin D3 receptor (Homo sapiens) (UniProt P11473); experiment: qHTS assay for small molecule antagonists of vitamin D receptor signaling (AID 588541);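 note: receptor activated by calcitriol during compound treatment; series mostly up to about 77 µM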
Procedure, shortened: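 Antagonist-mode beta-lactamase reporter assay: HEK293T VDR-UAS-bla cells were exposed to titrated compound alongside 1-alpha,25-dihydroxyvitamin D3 at 3 nM final for 16 h. Values were normalized to the 50 nM agonist control and DMSO basal, with IC50 and efficacy from Hill equation fits.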

[16] = qHTS assay for small molecule activators of the p53 signaling pathway (AID 651743; active = well fitted activation curve with a large enough effect in the signal ratio, not every such curve was filed as active; the % refers to the signal ratio; note: series mostly up to about 92 µM); details: HCT-116 p53RE-bla, beta-lactamase FRET ratio, 16 h; stronger effect = higher value
Procedure, shortened: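 A beta-lactamase reporter under p53 response element control, stably carried by HCT-116 cells, reported pathway activation. Test compounds were applied for 16 hours at 37 C, and fluorescence was measured 2 hours after adding the B/G FRET substrate.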

[17] = qHTS assay for small molecule antagonists of peroxisome proliferator-activated receptor delta signaling (AID 588535; active = well fitted inhibition curve with a large enough effect in the signal ratio, with a control signal flat, not every such curve was filed as active; the % refers to the signal ratio;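 for max response: cells co-treated with a PPAR-delta agonist as stimulator during compound exposure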); details: HEK293T PPARd-UAS-bla, beta-lactamase FRET ratio, 18 h; 460 nm channel
Procedure, shortened: (§2)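 Antagonist-mode qHTS using GeneBLAzer PPAR-delta-UAS-bla HEK293T cells; compound exposure 18 hrs at 37 C over a titration. Ratiometric CCF4 fluorescence at 460/530 nm; concentration-response points fitted to the Hill equation.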

[18] = target: Peroxisome proliferator-activated receptor delta (Homo sapiens) (UniProt Q03181); experiment: as above
Procedure, shortened: as §2

Sequence of Retinoic acid receptor RXR-alpha (Homo sapiens) (P19793 whole entry, looked up): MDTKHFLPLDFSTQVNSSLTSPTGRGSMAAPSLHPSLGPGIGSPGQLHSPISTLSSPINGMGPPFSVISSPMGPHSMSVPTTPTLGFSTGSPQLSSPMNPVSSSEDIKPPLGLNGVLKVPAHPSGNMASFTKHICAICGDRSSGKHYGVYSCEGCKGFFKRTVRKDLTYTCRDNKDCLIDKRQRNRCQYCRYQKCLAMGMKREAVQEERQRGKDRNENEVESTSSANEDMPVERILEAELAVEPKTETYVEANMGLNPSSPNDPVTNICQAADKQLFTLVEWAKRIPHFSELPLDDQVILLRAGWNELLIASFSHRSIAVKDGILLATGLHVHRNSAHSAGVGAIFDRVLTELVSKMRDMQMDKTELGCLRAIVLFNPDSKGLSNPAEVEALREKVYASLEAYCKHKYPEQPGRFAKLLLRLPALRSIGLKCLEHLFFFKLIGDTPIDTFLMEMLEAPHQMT
Sequence of Glucocorticoid receptor (Homo sapiens) (P04150 whole entry, looked up): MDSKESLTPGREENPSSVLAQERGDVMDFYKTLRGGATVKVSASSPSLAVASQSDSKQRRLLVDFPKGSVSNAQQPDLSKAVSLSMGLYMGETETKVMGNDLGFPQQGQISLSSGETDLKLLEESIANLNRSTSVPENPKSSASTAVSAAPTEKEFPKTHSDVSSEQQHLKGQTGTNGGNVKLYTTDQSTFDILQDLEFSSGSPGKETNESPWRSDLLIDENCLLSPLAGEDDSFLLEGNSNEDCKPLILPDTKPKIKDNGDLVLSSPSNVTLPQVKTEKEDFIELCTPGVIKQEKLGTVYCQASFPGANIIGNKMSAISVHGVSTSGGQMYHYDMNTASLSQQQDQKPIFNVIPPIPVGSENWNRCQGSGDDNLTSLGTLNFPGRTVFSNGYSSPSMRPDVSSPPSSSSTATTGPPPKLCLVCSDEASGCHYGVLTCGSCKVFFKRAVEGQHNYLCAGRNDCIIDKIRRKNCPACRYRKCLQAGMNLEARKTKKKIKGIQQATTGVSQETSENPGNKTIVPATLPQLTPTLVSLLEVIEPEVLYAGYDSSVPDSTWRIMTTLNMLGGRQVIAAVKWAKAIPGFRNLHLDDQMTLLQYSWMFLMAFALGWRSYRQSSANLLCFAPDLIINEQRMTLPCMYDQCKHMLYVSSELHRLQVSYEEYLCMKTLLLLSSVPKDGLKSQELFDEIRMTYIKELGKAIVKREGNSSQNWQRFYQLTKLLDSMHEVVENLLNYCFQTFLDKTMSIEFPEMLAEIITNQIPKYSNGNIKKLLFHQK
Sequence of Voltage-gated inwardly rectifying potassium channel KCNH2 (Homo sapiens) (Q12809 whole entry, looked up): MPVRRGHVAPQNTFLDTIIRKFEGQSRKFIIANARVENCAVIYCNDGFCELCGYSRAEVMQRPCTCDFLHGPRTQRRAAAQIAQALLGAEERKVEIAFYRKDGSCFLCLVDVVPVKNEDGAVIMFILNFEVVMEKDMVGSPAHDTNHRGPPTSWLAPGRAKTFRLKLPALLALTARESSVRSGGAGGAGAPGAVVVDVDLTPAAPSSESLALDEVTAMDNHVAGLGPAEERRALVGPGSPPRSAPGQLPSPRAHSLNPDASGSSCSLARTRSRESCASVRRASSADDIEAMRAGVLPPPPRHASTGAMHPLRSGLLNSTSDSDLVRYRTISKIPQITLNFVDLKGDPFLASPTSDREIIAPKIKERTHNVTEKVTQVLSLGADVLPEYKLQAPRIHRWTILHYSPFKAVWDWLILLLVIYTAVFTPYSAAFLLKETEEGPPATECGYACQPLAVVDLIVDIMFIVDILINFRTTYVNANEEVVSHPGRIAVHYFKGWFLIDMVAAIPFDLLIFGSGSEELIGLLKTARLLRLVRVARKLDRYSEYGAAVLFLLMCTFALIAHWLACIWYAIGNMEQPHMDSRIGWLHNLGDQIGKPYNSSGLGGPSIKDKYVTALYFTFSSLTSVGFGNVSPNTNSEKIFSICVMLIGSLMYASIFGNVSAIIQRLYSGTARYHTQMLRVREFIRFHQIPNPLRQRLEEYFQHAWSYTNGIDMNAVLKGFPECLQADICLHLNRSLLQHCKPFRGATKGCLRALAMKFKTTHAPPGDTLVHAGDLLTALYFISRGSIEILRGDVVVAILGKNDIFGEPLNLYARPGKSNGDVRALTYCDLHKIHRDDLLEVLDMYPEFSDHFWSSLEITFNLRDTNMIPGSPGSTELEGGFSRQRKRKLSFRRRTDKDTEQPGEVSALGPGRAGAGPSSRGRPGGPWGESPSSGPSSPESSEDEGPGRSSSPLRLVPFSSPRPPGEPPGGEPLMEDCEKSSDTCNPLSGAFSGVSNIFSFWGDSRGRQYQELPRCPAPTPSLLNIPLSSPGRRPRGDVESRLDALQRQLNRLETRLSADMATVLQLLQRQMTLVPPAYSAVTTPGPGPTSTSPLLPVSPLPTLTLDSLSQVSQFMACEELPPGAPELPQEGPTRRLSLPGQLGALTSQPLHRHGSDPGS
Sequence of Vitamin D3 receptor (Homo sapiens) (P11473 whole entry, looked up): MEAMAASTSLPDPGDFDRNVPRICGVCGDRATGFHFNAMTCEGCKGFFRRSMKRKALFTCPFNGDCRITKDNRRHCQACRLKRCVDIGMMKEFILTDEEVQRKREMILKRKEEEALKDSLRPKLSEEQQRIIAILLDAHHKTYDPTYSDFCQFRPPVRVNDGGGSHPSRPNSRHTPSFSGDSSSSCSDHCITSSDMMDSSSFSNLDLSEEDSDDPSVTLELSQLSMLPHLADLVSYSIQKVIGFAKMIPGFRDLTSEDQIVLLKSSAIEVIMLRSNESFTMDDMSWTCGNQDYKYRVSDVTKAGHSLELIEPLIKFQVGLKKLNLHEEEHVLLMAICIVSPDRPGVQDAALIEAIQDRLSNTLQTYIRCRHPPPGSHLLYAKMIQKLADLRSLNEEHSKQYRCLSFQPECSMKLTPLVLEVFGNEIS
Sequence of Peroxisome proliferator-activated receptor gamma (Homo sapiens) (P37231 whole entry, looked up): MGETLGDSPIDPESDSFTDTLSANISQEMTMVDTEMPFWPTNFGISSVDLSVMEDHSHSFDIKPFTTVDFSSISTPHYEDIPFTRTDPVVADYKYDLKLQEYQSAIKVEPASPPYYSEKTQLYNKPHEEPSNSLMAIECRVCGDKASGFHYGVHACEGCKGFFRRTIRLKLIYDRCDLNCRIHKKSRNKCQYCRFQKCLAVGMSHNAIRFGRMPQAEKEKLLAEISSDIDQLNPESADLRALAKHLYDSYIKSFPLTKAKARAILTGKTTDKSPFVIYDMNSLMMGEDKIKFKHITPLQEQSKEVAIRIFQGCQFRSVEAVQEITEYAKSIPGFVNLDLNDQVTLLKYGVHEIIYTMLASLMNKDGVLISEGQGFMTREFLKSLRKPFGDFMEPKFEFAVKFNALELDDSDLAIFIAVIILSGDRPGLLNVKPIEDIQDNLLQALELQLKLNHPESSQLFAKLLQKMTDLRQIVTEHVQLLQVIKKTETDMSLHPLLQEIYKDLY
Sequence of Thyroid hormone receptor beta (Homo sapiens) (P10828 whole entry, looked up): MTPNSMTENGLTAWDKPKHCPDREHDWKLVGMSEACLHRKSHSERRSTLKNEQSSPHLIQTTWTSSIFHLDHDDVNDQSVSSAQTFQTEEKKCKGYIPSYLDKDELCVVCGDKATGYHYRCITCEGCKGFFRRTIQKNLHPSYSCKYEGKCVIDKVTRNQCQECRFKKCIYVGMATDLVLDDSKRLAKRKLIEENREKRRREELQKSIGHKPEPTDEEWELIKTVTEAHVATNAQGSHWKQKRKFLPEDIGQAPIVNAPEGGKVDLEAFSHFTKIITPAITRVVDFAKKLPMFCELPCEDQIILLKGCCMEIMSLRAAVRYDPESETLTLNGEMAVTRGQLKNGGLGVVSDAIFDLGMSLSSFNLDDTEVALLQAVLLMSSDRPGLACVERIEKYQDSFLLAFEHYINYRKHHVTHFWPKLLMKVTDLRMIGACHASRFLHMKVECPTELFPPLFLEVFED
Sequence of Peroxisome proliferator-activated receptor delta (Homo sapiens) (Q03181 whole entry, looked up): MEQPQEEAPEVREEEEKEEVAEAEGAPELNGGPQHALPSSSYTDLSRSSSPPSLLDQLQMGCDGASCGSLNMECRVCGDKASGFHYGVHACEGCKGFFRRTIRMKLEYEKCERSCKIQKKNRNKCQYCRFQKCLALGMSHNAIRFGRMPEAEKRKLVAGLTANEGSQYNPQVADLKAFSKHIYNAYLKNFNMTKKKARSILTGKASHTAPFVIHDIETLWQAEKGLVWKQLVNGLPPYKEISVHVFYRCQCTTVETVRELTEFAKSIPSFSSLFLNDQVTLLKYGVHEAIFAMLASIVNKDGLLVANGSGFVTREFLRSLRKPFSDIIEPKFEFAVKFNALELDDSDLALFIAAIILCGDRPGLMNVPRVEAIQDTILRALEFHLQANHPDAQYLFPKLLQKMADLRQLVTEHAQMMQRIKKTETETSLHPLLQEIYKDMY

SMILES	outcome [1]	outcome [2]	outcome [3]	max response [4]	outcome [5]	outcome [6]	max response [7]	max response [8]	activity change % (negative = inhibition) [9]	Potency [10]	Potency [11]	activation [12]	Potency [13]	outcome [14]	outcome [15]	activation [16]	max response [17]	Potency [18]
O=Cc1ccccc1Cl	inactive	inactive	inactive	-11.2%	inactive	inactive	3.56%	26.5% (inactive)	5% (inactive)	inactive	inactive	-1.13% (inactive)	inactive	–	–	–	–	–
S=C([S-])NCCNC(=S)[S-].[Zn+2]	inactive	inactive	inactive	–	–	inactive	–	–	6.23% (inactive) and -0.322% (inactive)	inactive	–	–	–	inactive	–	–	–	–
Cc1ccccc1C=O	inactive	inactive	–	-10.4%	inactive	inactive	9.24%	9.95% (inactive)	20.8% (inactive)	inactive	–	–	inactive	inactive	inactive	3.12% (inactive)	–	–
C=C(C)C(N)=O	–	inactive	–	-0.693%	inactive	–	-10.5%	23.8% (inactive)	-24.4% (inactive)	inactive	inactive	-0.276% (inactive)	inactive	inactive	inactive	-2.66% (inactive)	–	–
COC(=O)CS	–	–	inactive	-8.12%	inactive	–	-3.61%	1.63% (inactive)	–	inactive	inactive	-0.561% (inactive)	inactive	inactive	inactive	-2.8% (inactive)	–	–
Cc1ccc2c(c1[N+](=O)[O-])C(=O)c1ccccc1C2=O	–	inactive	–	-1.88%	inactive	inactive	-5.46%	-0.36% (inactive)	-11.5% (inactive)	inactive	11.9 µM (active)	-0.166% (inactive)	1.88 µM (active)	inactive	inactive	7.91% (inactive)	–	–
C/C=C(/C)C#N	–	inactive	–	-23.6%	inactive	inactive	0.293%	32% (inactive)	15% (inactive)	inactive	inactive	-0.053% (inactive)	–	–	inactive	-0.853% (inactive)	26.2%	inactive
ClC/C=C/CCl	–	inactive	inactive	-8.83%	inactive	inactive	-5.15%	0.33% (inactive)	19.3% (inactive)	inactive	–	–	inactive	inactive	inactive	-2.54% (inactive)	–	–
Cc1cccc(C(=O)O)c1	–	inactive	inactive	-7.73%	inactive	–	-2.27%	12.5% (inactive)	2.36% (inactive)	inactive	inactive	0.0626% (inactive)	inactive	inactive	inactive	-0.475% (inactive)	-5.23%	–
CC(C)(C)OCC1CO1 (stereo unspecified)	–	inactive	–	-14.1%	inactive	inactive	-6.46%	-4.17% (inactive)	13.4% (inactive)	inactive	–	0.44% (inactive)	inactive	–	inactive	0.176% (inactive)	–	–
